Compound activity (PubChem BioAssay)
In the library only some 6.3% were active in any assay of this set; here they are far more common.
Mdm2 MdmX PPI: inhibitors of human Mdm2-MdmX association, primary screen, cell-based, luminescence, split luciferase, SaOS-2, uHTS; Protein Mdm4 (Homo sapiens) + E3 ubiquitin-protein ligase Mdm2 (Homo sapiens), …; SaOS-2 split-luciferase Mdm2/MdmX complementation; inhibition, % at 8 µM; actives 3% (n = 330,000); AID 485346, 2010;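 active means inhibition of at least 50% at 8 µM in the primary screen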
Target sequence (O15151 whole entry, looked up): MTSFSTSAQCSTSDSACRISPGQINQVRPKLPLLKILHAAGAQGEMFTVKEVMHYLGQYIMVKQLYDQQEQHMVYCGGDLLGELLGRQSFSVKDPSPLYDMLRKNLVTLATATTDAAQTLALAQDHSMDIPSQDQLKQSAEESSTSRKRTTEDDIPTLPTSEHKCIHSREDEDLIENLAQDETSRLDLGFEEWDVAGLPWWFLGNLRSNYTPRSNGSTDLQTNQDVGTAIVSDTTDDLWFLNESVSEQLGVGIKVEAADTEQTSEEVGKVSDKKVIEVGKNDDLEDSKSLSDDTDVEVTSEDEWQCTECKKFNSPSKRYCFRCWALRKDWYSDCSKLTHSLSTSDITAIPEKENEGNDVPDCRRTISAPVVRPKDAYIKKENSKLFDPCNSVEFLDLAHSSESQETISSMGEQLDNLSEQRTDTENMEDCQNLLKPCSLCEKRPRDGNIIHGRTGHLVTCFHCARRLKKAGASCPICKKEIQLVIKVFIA
Target sequence (Q00987 whole entry, looked up): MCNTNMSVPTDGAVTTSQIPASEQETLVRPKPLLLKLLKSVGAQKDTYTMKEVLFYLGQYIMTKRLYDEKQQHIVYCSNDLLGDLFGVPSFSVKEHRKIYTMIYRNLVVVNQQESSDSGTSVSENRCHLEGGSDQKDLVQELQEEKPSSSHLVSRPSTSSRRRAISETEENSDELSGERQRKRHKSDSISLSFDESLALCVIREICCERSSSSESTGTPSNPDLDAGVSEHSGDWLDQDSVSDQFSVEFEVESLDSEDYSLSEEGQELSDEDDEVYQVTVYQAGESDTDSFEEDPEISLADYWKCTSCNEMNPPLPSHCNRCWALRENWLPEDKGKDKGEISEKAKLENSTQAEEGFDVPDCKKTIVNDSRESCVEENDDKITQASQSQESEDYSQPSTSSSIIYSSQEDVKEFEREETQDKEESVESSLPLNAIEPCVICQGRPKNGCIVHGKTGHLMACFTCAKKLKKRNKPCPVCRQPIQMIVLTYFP
TIM10 inh: growth inhibitors of isogenic TIM10 control yeast, primary screen, counter-screen for tim10-1 yeast inhibitor project, luminescence, uHTS; inhibition, % at 10 µM; S. cerevisiae TIM10 strain growth, BacTiter-Glo luminescence, 24 h; AID 463195, 2010; actives 1.4% (n = 330,000);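 active means inhibition of 40% or more at the single tested concentration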;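 further: wild-type TIM10 isogenic control strain grown at permissive 25 °C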
MPTP block: mitochondrial permeability transition pore inhibitors, primary screen, biochemical, isolated mouse mitochondria, absorbance | inhibition, % at 10 µM | actives 1.4% (n = 360,000) | Ca2+ swelling absorbance, 30 min | AID 602449, 2012;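 active means inhibition of 50% or more, scaled per plate between neutral and stimulator controls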;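 further: 0% = DMSO wells given calcium and 100% = 1 mM EGTA wells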
tim10-1 inh: growth inhibitors of tim10-1 mutant yeast, primary screen, luminescence, uHTS. S. cerevisiae tim10-1 ts strain growth, BacTiter-Glo, 24 h. inhibition, % at 20 µM. actives 2.2% (n = 330,000);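 active means inhibition of at least 40%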;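 further: mutant grown at 25 °C; 0% = DMSO wells with yeast and 100% = wells holding no yeast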
tim23-1 inh: growth inhibitors of tim23-1 mutant yeast, primary screen, luminescence, uHTS; S. cerevisiae tim23-1 growth, BacTiter-Glo luminescence, 24 h; inhibition, % at 20 µM; actives 1.3% (n = 330,000); AID 463212, 2010;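 active means growth inhibition of the mutant yeast at or above 50%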;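 further: temperature-sensitive mutant grown at 25 °C; plate controls were DMSO-treated mutant yeast for no effect and medium wells lacking yeast for full effect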
tim10-1 confirm: growth inhibitors of tim10-1 mutant yeast, confirmation, single concentration, luminescence, S. cerevisiae. shares compounds with tim10-1 inh. S. cerevisiae tim10-1 ts strain growth, BacTiter-Glo, 24 h. inhibition, % at 20 µM. actives 56% (n = 7,400). AID 463213, 2010;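 active means inhibition of yeast growth at or above a set limit in either of two repeat tests at 20 µM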;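 further: tim10-1 mutant grown at permissive 25 °C to find synthetic lethal compounds; 0% = DMSO yeast wells and 100% = medium wells without yeast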
tim10 confirm: growth inhibitors of wild-type TIM10 yeast, confirmation, counter-screen for tim10-1 synthetic lethality project, single concentration, luminescence, S. cerevisiae; shares compounds with TIM10 inh; S. cerevisiae tim10 strain growth, BacTiter-Glo luminescence, 24 h; inhibition, % at 10 µM; actives 63% (n = 4,600);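 active means inhibition of yeast growth at or above a set limit in either of two replicates at 10 µM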;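 further: this counterscreen used the strain with wild-type TIM10; 0% = yeast with DMSO and 100% = medium wells lacking yeast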
tim23-1 conf: tim23-1 mutant yeast growth inhibitors, confirmation, luminescence, single concentration. shares compounds with tim23-1 inh. S. cerevisiae tim23-1 growth, BacTiter-Glo luminescence, 24 h. inhibition, % at 20 µM. actives 83% (n = 4,400);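 active means inhibition above about 39% in either of two replicate wells at 20 µM, limit read from the data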;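 further: temperature-sensitive tim23-1 mutant grown at 25 °C; 0% = DMSO wells with yeast and 100% = medium wells without yeast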
An asterisk follows results filed as active; . = no result shown.

SMILES	Mdm2 MdmX PPI	TIM10 inh	MPTP block	tim10-1 inh	tim23-1 inh	tim10-1 confirm	tim10 confirm	tim23-1 conf
Nc1nc2sc3c(c2c(=O)s1)CCCC3	16.6	44.0*	1.1	54.0*	73.2*	25.2	33.0*	51.6*
COc1cccc(C(=O)Nc2ccc3c(c2)OC[C@H](C)N(C(=O)C2CCCC2)C[C@@H](C)[C@@H](OC)CN(C)C3=O)c1	.	.	-1.5	.	.	.	.	.
CCc1c(C)nc(Nc2nc(C)c3cc(OC)ccc3n2)[nH]c1=O	20.1	45.6*	0.2	41.7*	53.1*	31.3*	-8.9	52.1*
O=C(NCCO)c1ccc2c3n(nc2c1)-c1ccc(Cl)cc1CO3	-65.1	1.4	-0.1	10.5	-4.9	.	.	.
Clc1ccc(CSc2nnc(-c3ccccn3)n2Cc2ccco2)cc1Cl	.	.	-2.0	.	.	.	.	.
O=c1oc(-c2ccc(Br)o2)nc2ccccc12	-15.7	32.1	-1.2	45.9*	53.9*	16.1	.	60.5*
CCOc1c(Br)cc(/C=C2\N=C(C)OC2=O)cc1Br	12.0	28.2	1.5	61.4*	58.7*	32.5*	.	64.0*
CC(=O)Nc1ccc(Nc2nc(-c3sc(C)nc3C)cs2)cc1	29.8	4.6	2.0	2.9	10.8	.	.	.
Cc1cccc(/C(N)=N/OC(=O)CCC2CCCCC2)c1	5.6	62.0*	8.4	50.2*	64.3*	56.5*	75.5*	71.5*
COc1ccccc1NS(=O)(=O)c1cc(C(=O)NC2CC(C)(C)NC(C)(C)C2)ccc1Cl	.	.	-1.5	.	.	.	.	.
Cc1cc(C)n(/N=C/c2cc(Cl)cc(Cl)c2O)c(=O)c1	0.3	25.2	-1.1	48.1*	60.9*	11.5	.	72.5*
N/C(=N\OC(=O)c1ccco1)c1cccc(Br)c1	-47.5	60.9*	-1.6	55.6*	64.2*	55.5*	54.2*	45.0*
CN(C)c1ccc(CNC(=O)C2Cc3c(-c4ccccc4Oc4ccccc4)ccnc3O2)cc1 (stereo unspecified)	.	.	1.0	.	.	.	.	.
Brc1ccc(C2=CC(c3cccs3)n3ncnc3N2)cc1 (stereo unspecified)	0.9	36.2	24.4	50.0*	51.6*	38.5*	.	53.8*
CC(C)(C)n1nnnc1C(c1cc2ccccc2o1)N1CCOCC1 (stereo unspecified)	.	.	0.7	.	.	.	.	.
Cc1ccc(OCc2cc(C(=O)NCc3cnn(-c4cccc(F)c4)c3)no2)cn1	-13.1	21.6	-0.3	43.7*	62.1*	-7.8	.	59.7*
CCOC(=O)c1cnc(-n2nc(C)cc2C)nc1NC(C)c1ccccc1 (stereo unspecified)	23.0	52.8*	20.6	44.4*	54.2*	30.3	56.5*	44.7*
COc1ccc(-c2cc(C3CC3)nc(N)c2C#N)cc1	2.8	22.0	1.8	26.9	24.4	.	.	.
CC(=O)Nc1c(-c2ccccc2)nc2ccc(Cl)cn12	12.5	-22.8	2.6	-3.5	7.2	.	.	.
CCC(C(=O)O/N=C(\N)c1ccccc1)c1ccccc1 (stereo unspecified)	34.8	54.5*	0.1	55.9*	56.4*	52.7*	48.6*	43.0*
O=C(ONC1=NCCCCC1)c1ccc([N+](=O)[O-])cc1	12.7	83.2*	0.1	51.6*	86.2*	34.2*	84.2*	65.5*
S=C(Nc1ccccc1)N1CCn2c1nc1ccccc12	21.3	42.1*	3.0	55.5*	66.3*	33.1*	44.0*	54.7*
C[C@@H]1CN([C@@H](C)CO)C(=O)CCCn2nncc2CO[C@@H]1CN(C)S(=O)(=O)c1cccc(F)c1	.	.	0.8	.	.	.	.	.
CCc1nc2ccc(C(=O)Nc3ccc(OC)c(OC)c3)cn2c1N(C)Cc1cccs1	.	.	-1.1	.	.	.	.	.
CCCS(=O)(=O)NC(=O)C1(C)CCN(C(=O)c2c(-c3ccccc3)noc2C)C1 (stereo unspecified)	.	.	-0.8	.	.	.	.	.
SMILES	Mdm2 MdmX PPI	TIM10 inh	MPTP block	tim10-1 inh	tim23-1 inh	tim10-1 confirm	tim10 confirm	tim23-1 conf
COCCNc1ncnc2c1ncn2[C@H]1CN(Cc2ccncc2)C[C@@H](CO)O1	.	.	-1.3	.	.	.	.	.
C[C@@H]1CN([C@H](C)CO)C(=O)CCCn2cc(nn2)CO[C@H]1CN(C)C(=O)Cc1ccccc1	.	.	-2.0	.	.	.	.	.
COC(=O)c1c(NC(=O)CN2CCC3(O)CCCCC3C2c2cc(OC)ccc2OC)sc(C)c1C (stereo unspecified)	39.8	28.5	2.7	32.2	38.7	.	.	.
Cc1ccc(-c2nc(-c3cccnc3)no2)cc1	-178.3	19.4	12.7	23.6	19.0	.	.	.
CCOC(=O)COc1c(C=O)cc(Br)cc1OC	-27.5	65.3*	1.6	45.2*	61.1*	36.2*	53.2*	75.2*
Cc1ccc(C(=O)ONc2ccc(N=O)cc2)cc1	7.7	39.0	3.8	58.0*	71.4*	49.1*	.	63.2*
Nc1ncnc2c1ncn2C1OC(COP(=O)(O)O)C(O)C1O (stereo unspecified)	13.9	72.9*	1.1	85.5*	81.3*	84.2*	60.4*	87.6*
COc1ccc(S(=O)(=O)N(C)C[C@H]2OCCCC[C@@H](C)Oc3ccc(N(C)C)cc3C(=O)N([C@H](C)CO)C[C@@H]2C)cc1	.	.	2.4	.	.	.	.	.
O=Nc1c(-c2ccccc2)cc2ccccn12	4.5	49.4*	-0.5	49.8*	66.2*	43.1*	29.1*	63.5*
Cc1cc(C)cc(Cn2cc(CN3CC(N4CCN(Cc5ccccc5F)CC4)CS3(=O)=O)nn2)c1 (stereo unspecified)	.	.	0.1	.	.	.	.	.
CCCCN1C(=O)C(CC(=O)NCCN2CCOCC2)CC(C(=O)N(C)C)=C1C (stereo unspecified)	.	.	-1.3	.	.	.	.	.
O=C(CC(=O)c1c(F)cccc1Cl)c1ccccc1O	15.3	7.5	1.3	52.5*	62.6*	13.9	.	63.8*
COc1ccc(NS(=O)(=O)c2cccc(C(=O)N3CCN(S(=O)(=O)c4ccccc4)CC3)c2)cc1	.	.	-1.3	.	.	.	.	.
Oc1ccc(Br)cc1/C=N/n1c(-c2ccccc2)n[nH]c1=S	8.5	21.8	1.3	46.4*	56.8*	41.3*	.	59.0*
CCc1nc2ccc(C(=O)NCCN3CCNC3=O)cn2c1N(C)CCC(C)C	.	.	-2.6	.	.	.	.	.
O=C(NCc1ccccc1)C1Cc2c(-c3ccc(Cl)cc3)ccnc2O1 (stereo unspecified)	.	.	0.8	.	.	.	.	.
COc1ccc(/C(N)=N/OC(=O)c2cccc([N+](=O)[O-])c2C)cc1	33.4	83.0*	0.4	65.2*	71.5*	53.3*	78.2*	59.9*
